PubChem BioAssay (Tox21)
Inconclusive results are not listed. Entries that show only a call come without a potency. A number with no mark means an inactive call. Activity calls are given as the source filed them. Calls follow the shape of the full dose curve.

Experiment: p53 small molecule agonists, cell-based qHTS assay with human liver microsomes: qHTS cell viability counter screen (AID 1963579); also: nearly all actives have a fitted effect of over 45% in size
Details: p53RE-bla HCT-116 viability, ATP luminescence, 16 h, HLM; series mostly up to 66 µM
Text: National Center for Advancing Translational Sciences [NCATS]
Division of Preclinical Innovation [DPI]
U.S. Environmental Protection Agency [EPA]
National Institutes of Environmental Health Sciences [NIEHS]
National Toxicology Program [NTP]
U.S. Food and Drug Administration [FDA]
p53, a tumor suppressor protein, is activated following cellular insult, including DNA damage and other cellular stresses. The activation of p53 regulates cell fate by inducing DNA repair, cell cycle arrest, apoptosis, or cellular senescence. The activation of p53, therefore, is a good indicator of DNA damage and other cellular stresses. […] The activation of the reporter gene under culture conditions can be detected by fluorescence intensity. This cell line was used to screen the Tox21 10K compound library in the condition of presence of human liver microsomes and to identify agonists that activate the p53 signaling pathway after in vitro metabolic activation (Ooka et al., Archive of Toxicology 96:1975-1987, 2022).
Tox21 Assay Protocol Summary:
The p53RE-bla cells were dispensed at 4,000cells/3ul/well in 1536-well black-clear bottom plates. After the assay plates were incubated at 37 C, 5% CO2 incubator for 5 hours, 23 nL of compounds dissolved in DMSO, positive controls or DMSO only was transferred to the assay plate. Following compound addition, 3 uL of human liver microsomes (XenoTech, Kansas City, KS) at final concentration of 0.5 mg/mL and 1uL of B-Nicotinamide adenine dinucleotide 2'-phosphate (NADPH) at final concentration of 0.5 mg/mL were transferred to the assay plate. The plates were incubated at 37 C for 16 hours. 1 uL of LiveBLAzer detection mixture was added to each well and the plates were incubated at room temperature in the dark for 2 h. Fluorescence intensity at 460 and 530 nm emission and 405 nm excitation were measured by an Envision plate reader. For cell viability readout that measures cytotoxicity, 4 ul/well of CellTiter-Glo reagent was added into the assay plates using a Flying Reagent Dispenser. After 30 min incubation at room temperature, the luminescence intensity in the plates was measured using a ViewLux plate reader.

SMILES	Potency	activity change, negative = cytotoxicity
CCN(CCCCOC(=O)c1ccc(OC)c(OC)c1)C(C)Cc1ccc(OC)cc1 (stereo not given)	inactive	
CCCc1ccc(O)c(OC)c1	inactive	
Nc1nc2c(ncn2COCCO)c(=O)[nH]1	inactive	
C=CC(OCC)OCC	inactive	
CC1(C)Cc2cccc(N)c2O1	inactive	
O[C@@H]1CO[C@H]2[C@@H]1OC[C@@H]2O	inactive	
O=C(c1ccccc1)c1ccc2n1CCC2C(=O)O (stereo not given)	inactive	
CO[C@H]1O[C@H](CO)[C@@H](O)[C@H](O)[C@H]1O	inactive	
Clc1ccnc(Cl)n1	inactive	
COC(=O)c1ccc(I)cc1S(=O)(=O)NC(=O)Nc1nc(C)nc(OC)n1	inactive	
CN1CCN(C2=Nc3ccccc3Sc3ccc(Cl)cc32)CC1	inactive	
CCCCCCC	inactive	
CC(C)c1ccc2oc3nc(N)c(C(=O)O)cc3c(=O)c2c1	inactive	
O=C(O)c1ccc(Cl)c(Cl)c1	inactive	
NS(=O)(=O)c1cc2c(cc1Cl)NC(C(Cl)Cl)NS2(=O)=O (stereo not given)	inactive	
CCCCCc1ccco1	inactive	
NC[C@H]1O[C@H](O[C@H]2[C@H](O[C@@H]3O[C@H](CO)[C@@H](O)[C@H]3O)C(O)[C@H](N)C[C@@H]2N)[C@H](N)[C@@H](O)[C@@H]1O (stereo not given in full)		26.1% [at 5.99 µM]
CCN(CC)c1ccc2c(-c3ccc(S(=O)(=O)O)cc3S(=O)(=O)[O-])c3ccc(=[N+](CC)CC)cc-3oc2c1	inactive	
CCOC(=O)N1CCC(n2c(=O)[nH]c3cc(Cl)ccc32)CC1	inactive	
Cc1ccc2nc(N)[nH]c(=O)c2c1Sc1ccncc1	inactive	

SMILES	Potency	activity change, negative = cytotoxicity
CCCN(CCC)c1c([N+](=O)[O-])cc(C(F)(F)F)c(N)c1[N+](=O)[O-]	inactive	
O=C(OCCCCCCOC(=O)c1ccccc1)c1ccccc1	inactive	
CCCC(C(=O)OCCN(CC)CC)(c1ccccc1)c1ccccc1	inactive	
COC[C@H](c1ccc(C(F)(F)F)cc1)N1CCN(C2(C)CCN(C(=O)c3c(C)ncnc3C)CC2)C[C@H]1C	inactive	
CO/N=C(\C(=O)N[C@@H]1C(=O)N2C(C(=O)O)=C(CSc3nc(=O)c(O)nn3C)CS[C@H]12)c1csc(N)n1	inactive	
CCCCCCCCOC(C)=O	inactive	
C[C@@H]1C[C@H]2[C@@H]3CCC4=CC(=O)C=C[C@]4(C)[C@@]3(F)[C@@H](O)C[C@]2(C)[C@H]1C(=O)CO	inactive	
Oc1ccc2c(c1)OCO2	inactive	
CCOC(=O)C1=NN(c2ccc(Cl)cc2Cl)C(C)(C(=O)OCC)C1 (stereo not given)	inactive	
CC(C(=O)O)c1cccc(Oc2ccccc2)c1 (stereo not given)	inactive	
CC(C)C(O)C(C)(C)CO (stereo not given)	inactive	
CCn1cc(C(=O)O)c(=O)c2cc(F)c(N3CCNC(C)C3)c(F)c21 (stereo not given)	inactive	
CC(C)C(=O)OCc1ccccc1	inactive	
CCOC(=O)OC(C)OC1=C(C(=O)Nc2ccccn2)N(C)S(=O)(=O)c2ccccc21 (stereo not given)	inactive	
Cc1c(N=C=O)cccc1N=C=O	inactive	
CO[Si](C)(OC)c1ccccc1	inactive	
CCOc1nc2cccc(C(=O)O)c2n1Cc1ccc(-c2ccccc2-c2nn[nH]n2)cc1	inactive	
N#Cc1cc2ccccc2c2ccccc12	inactive	
COc1ccccc1N1CCN(CCCCNC(=O)c2ccc(-c3ccc(C(C)=O)cc3)cc2)CC1	inactive	
CC(C)(C)NCC(O)c1cc(O)cc(O)c1 (stereo not given)	inactive	
